The list is not random: actives were taken first. Their share in the collection is about 2.3%.
BCLXL inh – inhibitors of human Bcl-xL, primary screen, biochemical, fluorescence polarization, HTS; GST-Bcl-xL / FITC-Bim BH3 peptide fluorescence polarization; inhibition, % at 10.9 µM; 0.7% of 320,000 active;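 active means inhibition above the mean of all tested compounds plus 3 SD, cutoff set per campaign, cut at about 30% in these data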;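 further: 0% = DMSO wells and 100% = unlabeled Bim-BH3 peptide competitor; inhibitors lower millipolarization by displacing the labeled peptide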
Target sequence (Q07817 whole entry, looked up): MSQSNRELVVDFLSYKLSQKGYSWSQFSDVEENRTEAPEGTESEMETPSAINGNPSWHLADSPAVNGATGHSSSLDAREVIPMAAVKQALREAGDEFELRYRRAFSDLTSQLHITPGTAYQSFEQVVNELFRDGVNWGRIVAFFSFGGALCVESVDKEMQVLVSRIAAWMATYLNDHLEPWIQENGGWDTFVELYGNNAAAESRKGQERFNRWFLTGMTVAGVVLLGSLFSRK
Mcl1-Bid inh – Mcl-1/Bid binding inhibitors, primary screen, biochemical, TR-FRET, 1536-well; inhibition, % at 21.7 µM; AID 1021, 2008; Induced myeloid leukemia cell differentiation protein Mcl-1 (Homo sapiens), Q07820; TR-FRET Mcl-1/Bid-Dy647 peptide binding; 0.97% of 220,000 active;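 active means compounds that cut the binding signal by more than half at the single screening dose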;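 further: His-tagged Mcl-1 with europium anti-His antibody binding Bid BH3 peptide; 0% = Mcl-1 plus peptide wells and 100% = peptide-only wells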
Target sequence (Q07820 whole entry, looked up): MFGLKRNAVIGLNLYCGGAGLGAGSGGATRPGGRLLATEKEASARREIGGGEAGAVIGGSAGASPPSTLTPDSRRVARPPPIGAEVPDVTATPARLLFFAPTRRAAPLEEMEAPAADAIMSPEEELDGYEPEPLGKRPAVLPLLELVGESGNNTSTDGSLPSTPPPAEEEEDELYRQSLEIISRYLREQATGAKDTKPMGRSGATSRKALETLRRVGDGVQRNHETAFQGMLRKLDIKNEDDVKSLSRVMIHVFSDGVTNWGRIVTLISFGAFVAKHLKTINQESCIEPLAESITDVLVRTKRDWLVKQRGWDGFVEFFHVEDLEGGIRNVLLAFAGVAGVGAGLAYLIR
Mcl1-Noxa inh – Mcl-1/Noxa binding inhibitors, primary screen, biochemical, TR-FRET, 1536-well; TR-FRET Mcl-1/Noxa peptide binding, 2 h; 1.5% of 220,000 active; AID 1022, 2008; Induced myeloid leukemia cell differentiation protein Mcl-1 (Homo sapiens), Q07820; inhibition, % at 21.7 µM;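 active means compounds that cut the protein-peptide binding signal by more than 50% relative to plate controls in a single-dose test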;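 further: His-tagged Mcl-1 with rhodamine Noxa BH3 peptide and terbium anti-His antibody; 0% = Mcl-1 plus Noxa peptide wells and 100% = peptide-only wells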
Bim-Mcl-1 – inhibitors of Bim peptide binding to Mcl-1, primary screen, biochemical, bead-based flow cytometry, multiplex. Induced myeloid leukemia cell differentiation protein Mcl-1 (Homo sapiens), Q07820. Bim peptide-Mcl-1 binding. inhibition, % at 10 µM. 0.1% of 190,000 active; in the data active means inhibition above about 40%;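 further: 0% = no compound tracer wells and 100% = peptide blocker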
GLD-1 RNA inh – GLD-1/TGE RNA complex disruptors, primary screen, biochemical, fluorescence polarization; inhibition, % at 5.96 µM; 0.44% of 320,000 active; purified GLD-1 + fluorescein TGE RNA; Female germline-specific tumor suppressor gld-1 (Caenorhabditis elegans), Q17339; AID 2280, 2010;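 active means percent inhibition above a per-plate cutoff, the plate mean of test compounds plus 3 SD, cut at about 30% in these data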;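 further: 0% = DMSO wells with GLD-1 and probe and 100% = wells lacking GLD-1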
MCL1-BIM inh – inhibitors of MCL1 binding to BIM-BH3, primary screen, biochemical, fluorescence polarization; GST-MCL1 / FITC-Bim-BH3 fluorescence polarization; AID 2057, 2009; inhibition, % at 10.9 µM; 0.68% of 320,000 active;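 active means inhibition above the mean inhibition of all tested compounds plus 3 SD, set per campaign, cut at about 40% in these data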;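 further: 0% = DMSO wells and 100% = unlabeled Bim-BH3 peptide control; higher means more loss of mP so more displacement of Bim peptide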
BCLXL inh confirm – Bcl-xL inhibitors blocking Bim BH3 binding, confirmation, counter-screen for MCL1 inhibitor project, biochemical, fluorescence polarization. GST-Bcl-xL / FITC-Bim BH3 peptide FP binding. shares compounds with MCL1-BIM inh. 54% of 1,700 active. inhibition, % at 10.9 µM;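 active means inhibition above a cutoff equal to the mean inhibition of all tested compounds plus 3 SD, cut at about 30% in these data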;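 further: 0% = DMSO wells and 100% = unlabeled Bim BH3 control peptide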
MCL1 inh confirm – inhibitors of MCL1 binding to BIM-BH3, confirmation, biochemical, fluorescence polarization, triplicate; shares compounds with MCL1-BIM inh; GST-MCL1 / FITC-Bim-BH3 fluorescence polarization; inhibition, % at 10.9 µM; 61% of 1,700 active; AID 2168, 2009;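 active means inhibition above the average of all tested compounds plus 3 SD, cut at about 40% in these data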;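 further: 0% = DMSO wells and 100% = unlabeled Bim-BH3 control peptide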
Numbers without * were called inactive; / = not tested or not shown; + = active, no number.

SMILES	BCLXL inh	Mcl1-Bid inh	Mcl1-Noxa inh	Bim-Mcl-1	GLD-1 RNA inh	MCL1-BIM inh	BCLXL inh confirm	MCL1 inh confirm
N#C/C(=C/c1ccco1)C(N)=S	35*	-12	-6	/	17	58*	17	25
COc1ccc(C2=CC3=C(Br)C(=O)C(C)(OC(=O)c4ccco4)C(=O)C3=CO2)cc1 (stereo unspecified)	42*	-8	63*	/	20	54*	35*	76*
CCCCC1=CC2=CC(=O)C(C)(OC(=O)c3ccc(Cl)nc3)C(=O)C2=CO1 (stereo unspecified)	52*	/	/	/	68*	66*	48*	65*
CS/C(Nc1cc(Cl)ccc1Cl)=C(/C#N)C(=O)c1ccco1	8	7	45	/	1	54*	13	25
COc1ccc(/C(O)=C2/C(=O)C(=O)N(CCCN3CCOCC3)C2c2ccc(N(C)C)cc2)cc1 (stereo unspecified)	7	/	/	/	-5	6	/	/
CS(=O)(=O)c1ccc(C(=O)Nc2ccc(N3CCOCC3)cc2)c(Cl)c1	3	-40	12	-1	-1	-1	/	/
O=C(NCc1ccccc1Cl)C(=O)NCC1OCCN1S(=O)(=O)c1ccc(F)cc1 (stereo unspecified)	2	/	/	/	2	2	/	/
O=C(O)c1cccc(-n2cccc2C=C2C(=O)c3ccccc3C2=O)c1	11	-113	26	27	-11	7	/	/
O=C(NC1CCCCCC1)c1ccc(CS(=O)(=O)Cc2ccc(F)cc2)o1	5	/	/	/	5	4	/	/
CCc1nnc(NC(=O)CSc2sc3c(O)cc(=O)[nH]c3c2C#N)s1	26	/	/	/	-3	48*	32*	58*
O=C(CSc1ccc(Cl)cc1)N1CCN(c2ccc([N+](=O)[O-])cc2Cl)CC1	7	-4	-1	-1	13	-4	/	/
S=C(Nc1ccc2nc(-c3ccccn3)c(-c3ccccn3)nc2c1)N1CCCCC1	/	-31	9	0	/	/	/	/
Oc1c(C=Nc2cccc3cccnc23)sc2ccccc12	80*	49	-10	-9	-152	128*	37*	99*
CC(=O)c1ccc2c(c1)N(CCCN1CCC(CCO)CC1)c1ccccc1S2	29	/	/	/	7	44*	28	33
Nc1ccccc1N1CCN(C(=O)c2ccccc2)CC1	6	-23	15	0	-2	108*	12	11
Cc1ccc(NS(=O)(=O)c2cccc(C(=O)Nc3cccnc3)c2)c(C)c1	/	/	/	/	-2	/	/	/
COC(=O)CCC(=O)OC1(C)C(=O)C=C2C=C(c3ccsc3)OC=C2C1=O (stereo unspecified)	21	/	/	/	28	51*	29	77*
O=C(c1cccc(C(=O)N2CCN(c3ccccc3F)CC2)c1)N1CCN(c2ccccc2F)CC1	6	8	13	-4	-6	1	/	/
O=c1oc2ccccc2nc1/C=C(O)/C=C\c1ccccc1	57*	-6	2	-3	34*	69*	-40	-94
Cc1ccc2nc3c(cc(C(=O)NCc4ccco4)c(=N)n3C3CCCC3)c(=O)n2c1	69*	/	/	/	37*	83*	74*	94*
O=C(OCCN1C(=O)c2cccc3c(N4CCOCC4)ccc(c23)C1=O)c1cccc(Cl)c1	41*	-13	-161	0	81*	66*	3	-19
COC(=O)c1ccccc1NCc1cc(=O)oc2cc(O)c(O)cc12	9	/	/	/	-1	60*	23	65*
Cc1cc(C(=O)NN)n[nH]1	3	-24	8	/	3	56*	1	7
CC(C)OC(=O)/C(C#N)=C/c1cn(Cc2ccccc2)c2ccccc12	-2	-2	-11	-4	0	-4	/	/
N#Cc1c2ccc(OCC(=O)NCc3ccco3)cc2n2ccccc12	8	/	/	/	5	7	/	/
SMILES	BCLXL inh	Mcl1-Bid inh	Mcl1-Noxa inh	Bim-Mcl-1	GLD-1 RNA inh	MCL1-BIM inh	BCLXL inh confirm	MCL1 inh confirm
O=C1N/C(=N\N=C\c2cccnc2)SC1Cc1ccc(SC(F)F)cc1 (stereo unspecified)	2	-11	-34	-2	0	6	/	/
CC1(C)CC(=O)C2=C(C1)OC1=C(C(=O)CC(C)(C)C1)C2c1ccc(O)cc1O	174*	-20	41	-5	128*	+	148*	194*
COc1ccc(S(=O)(=O)/N=C2/NC(=O)/C(=C\c3ccco3)S2)cc1	28	-26	29	-7	-2	55*	13	11
COc1cc2c(C(=O)Nc3ccccc3F)cn(C)c(=O)c2cc1OC	2	/	/	/	2	-2	/	/
Cc1cccc(NC(=O)CN2C(=O)N/C(=C/c3cc(C)n(-c4cccnc4)c3C)C2=O)c1	2	-25	16	0	-6	1	/	/
CCCCOc1ccc(C2OC34CCCCC3C(C#N)(C#N)C2(C#N)C(=N)O4)cc1 (stereo unspecified)	137*	-35	12	0	92*	166*	52*	68*
COc1ccc(NC(=O)c2ccc3ccccc3c2OC)cc1	2	/	/	/	1	0	/	/
COc1ccc(CC(=O)NCc2ccc3c(c2)cc(C)n3C)cc1OC	3	-46	7	1	6	-1	/	/
CC(=O)Nc1ccc(N=Cc2nc(-c3ccc(C)cc3)oc2O)cc1	89*	64*	65*	2	31*	90*	60*	61*
CCOc1ccc(S(=O)(=O)N(C(=O)c2ccco2)c2cc3sc(=O)oc3c3ccccc23)cc1	14	-12	24	-3	-3	38	/	/
Cc1cc(=O)n2nc(N3CCCC3C(=O)Nc3cccc(F)c3)sc2n1 (stereo unspecified)	1	/	/	/	4	-2	/	/
COc1ccc([C@H]2CC(=O)C=C(c3cccc(C(C)C)c3)C2)cc1OC	1	/	/	/	3	1	/	/

From PubChem BioAssay
